Inconclusive results are not listed. Active and inactive are the calls of the source. Unless noted, calls come from the whole dose curve; as a rule, active = well fitted curve in the direction sought with a large enough effect; inconclusive = small, poorly fitted or top-dose-only effect, or another doubt; inactive = no such curve, though single readings can be large; an effect the other way counts as inactive or inconclusive.

Here are results for five compounds from PubChem BioAssay (NCATS).

Experiment [1] concerns the target Thyroid hormone receptor beta (Homo sapiens) (UniProt P10828). As to the kind of experiment: qHTS assay for small molecule agonists of thyroid hormone receptor beta signaling (AID 588545; calls by dose curve;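 note: 0% = DMSO only and 100% = 10 nM T3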). The method, boiled down: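 Compounds were tested as agonists in TR-UAS-bla-GripTite HEK 293 cells. After 18 hrs at 37 C, CCF4 substrate was added and fluorescence read after 2 hrs at room temperature.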
Background: Quantitative high-throughput screening tests each substance at several concentrations.

The target is the same in experiment [2]. The experiment in a line: qHTS assay for small molecule antagonists of thyroid hormone receptor beta signaling (AID 588547; active = well fitted inhibition curve with a large enough effect in the signal ratio, with a control signal flat, not every such curve was filed as active; the % refers to the signal ratio;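 note: cells stimulated with 0.4 nM T3 agonist during compound exposure; series mostly up to about 77 µM; % is set by controls: 0 for no effect and ±100 for the full control effect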). The note with it: TR-UAS-bla HEK293, beta-lactamase ratio, antagonist mode, 18 h. The procedure, abridged: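 Inhibition of T3-driven (0.4nM final) beta-lactamase reporter activity was measured over 0.59 nM to 92 uM compound after 18 h at 37 C. The cells were GripTite HEK293 TR-UAS-bla in charcoal/dextran-stripped serum, with CCF4 ratio read-out and IC50 from Hill fits.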

The nature of experiment [3]: qHTS assay for small molecule agonists of the antioxidant response element (ARE) signaling pathway (AID 651741; active = well fitted activation curve with a large enough effect in the signal ratio; the % refers to the signal ratio; note: potency is the fitted concentration of half-maximal effect; for activation: % of control where 0% means no effect). The method, boiled down: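 Beta-lactamase reporter under ARE control in HepG2 cells, 2,000 per well, was induced by 16 h compound treatment at 37 C. Read-out was fluorescence from LiveBLAzer B/G FRET substrate after 2 h at room temperature.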
Experiment [4] is described as follows: qHTS assay for small molecule activators of the p53 signaling pathway (AID 651743; active = well fitted activation curve with a large enough effect in the signal ratio, not every such curve was filed as active; the % refers to the signal ratio; note: series mostly up to about 92 µM; % of control where 0% means no effect). To be noted: HCT-116 p53RE-bla, beta-lactamase FRET ratio, 16 h; stronger effect = higher value. The method, boiled down: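 After 16 hours compound treatment at 37 C, HCT-116 cells stably expressing p53RE-driven beta-lactamase were loaded with LiveBLAzer B/G FRET substrate for 2 hours at room temperature. Fluorescence intensity served as the p53 activation read-out.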

The nature of experiment [5]: qHTS assay for small molecule activators of the nuclear factor-kappa B (NF-kB) signaling pathway (AID 651749; active = well fitted activation curve with a large enough effect in the signal ratio; the % refers to the signal ratio; note: series mostly up to about 77 µM; % of control where 0% means no effect). The note with it: NF-kB-bla ME-180 cells, beta-lactamase FRET ratio, 16 h; stronger effect = higher value. The method, boiled down:
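Activation measured after 16 hr compound treatment at 37C, 5% CO2, of 2,000 ME-180 cells/well stably expressing an NF-kB response element–driven beta-lactamase reporter, via FRET-disruption fluorescence.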

Experiment [6] can be described thus: qHTS assay for small molecule disruptors of the mitochondrial membrane potential - 5 hr assay (AID 651755; calls by dose curve; note: % is set by controls: 0 for no effect and ±100 for the full control effect; nearly all actives have a fitted effect of over 40% in size). The procedure, abridged: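 Membrane-potential dye readout: red aggregate (540 ex/590 em) versus green monomer (490 ex/535 em) fluorescence after 30 min dye loading, following 5 hr compound exposure at 37C of overnight-plated HepG2 cells.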
For experiment [7], the target named is Tumor necrosis factor (Homo sapiens) (UniProt P01375). As to the kind of experiment: qHTS assay to identify small molecules that stimulate Tumor Necrosis Factor-alpha (TNF-alpha) secretion (AID 651757; active = well fitted curve in the direction sought with a large enough effect in the signal ratio; the % refers to the signal ratio; note: 0% is about no effect). The method, boiled down: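 Human monocytic THP-1 cells are plated, treated with compound and held at 37 C for 17 hrs. Labeled anti-TNF-alpha antibody mixture is then added; after 3 hr at room temperature, TR-FRET signal reports secreted TNF-alpha.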
Tumor necrosis factor (Homo sapiens), sequence (P01375 whole entry, looked up): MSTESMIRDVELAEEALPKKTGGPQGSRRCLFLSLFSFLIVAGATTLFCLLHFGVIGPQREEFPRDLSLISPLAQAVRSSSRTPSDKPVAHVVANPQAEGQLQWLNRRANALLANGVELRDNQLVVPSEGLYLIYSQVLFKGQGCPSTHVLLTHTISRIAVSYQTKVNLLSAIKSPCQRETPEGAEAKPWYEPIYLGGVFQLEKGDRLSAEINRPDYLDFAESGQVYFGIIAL

Experiment [8] in a line: qHTS assay to identify small molecules that stimulate interleukin-8 (IL-8) secretion (AID 651758; active = well fitted activation curve with a large enough effect in the signal ratio; the % refers to the signal ratio; note: potency is the fitted concentration of half-maximal effect; for activation: 0% is about no effect). The procedure, abridged: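 Secreted IL-8 measured homogeneously by TR-FRET (two labelled anti-IL-8 antibodies, 1-3 h at room temperature) after a 16 h, 37 C compound treatment of THP-1 cells at 2000 cells/well.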
The nature of experiment [9]: qHTS assay for environmental chemicals that activate the Aryl hydrocarbon Receptor (AhR) signaling pathway (AID 651777). Note: % of control where 0% means no effect; nearly all actives have a fitted effect of over 15% in size. To be noted: 1A2-DRE human hepatoma cells, luciferase, 24 h; activation: stronger effect = higher value. The procedure, abridged: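 Measured luciferase activity, read 30 min after One-Glo addition at room temperature, from human hepatoma cells bearing a dioxin response element–CYP1A2 promoter reporter and exposed to compound for 24 hr at 37 C.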

Experiment [10] addresses Peroxisome proliferator-activated receptor alpha (Homo sapiens) (UniProt Q07869). As to the kind of experiment: qHTS assay for small molecule agonists of the peroxisome proliferator-activated receptor alpha (PPARalpha) signaling pathway (AID 651778). Note: % of control where 0% means no effect. The note with it: PathHunter PPARalpha complementation, chemiluminescence, 6 h; stronger effect = higher value. The method, boiled down:
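Chemiluminescence from complemented enzyme reported PPARalpha activation in cells after 6 hr of compound treatment at 37 C. The detection reagent was incubated for 60 min at room temperature, and compounds were scored as agonists.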

Experiment [11] is described as follows: qHTS assay for small molecule antagonists of the retinoid-related orphan receptor gamma (ROR-gamma) signaling pathway - cell viability counter screen (AID 720652; active = well fitted curve in the direction sought with a large enough effect in the repeat runs; an effect the other way counts as inactive or inconclusive;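 note: compound exposure lasted 16 hr before ATP read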; note: potency is the fitted concentration of half-maximal effect). The method, boiled down: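 Steps: seed CHO cells bearing TET-inducible ROR and ROR response element-luciferase; rest 5 hr at 37 C; add compound, then doxycycline; incubate 16 hr; add CellTiter-Glo and read luminescence as ATP-based viability.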

Experiment [12] in a line: qHTS assay for small molecule agonists of retinoid X receptor alpha signaling (AID 588544). The note with it: HEK293T RXRa-UAS-bla, beta-lactamase reporter, 18 h; 530 nm emission.
Experiment [13] is described as follows: qHTS assay for small molecule antagonists of retinoid X receptor alpha signaling (AID 588546; active = well fitted inhibition curve with a large enough effect in the signal ratio, with a control signal flat, not every such curve was filed as active; the % refers to the signal ratio;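 note: cells stimulated with 9-cis-retinoic acid as agonist; % is set by controls: 0 for no effect and ±100 for the full control effect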). To be noted: HEK293T RXRa-UAS-bla, beta-lactamase ratio, antagonist mode; measured here: W530 green channel, cytotoxicity proxy. The method, boiled down: (§1)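 Beta-lactamase reporter inhibition, read as CCF4 fluorescence ratio (ex 405, em 460/530 nm) after 2 h at RT. HEK293T UAS-bla cells, 2500/well, were stimulated with 9-cis-RA at 500 or 100 nM final alongside test compound for 18 h at 37 C.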

Experiment [14] deals with Retinoic acid receptor RXR-alpha (Homo sapiens) (UniProt P19793). The description is as above. The note with it: HEK293T RXRa-UAS-bla, beta-lactamase ratio, antagonist mode. The procedure, abridged:
as §1

In experiment [15] the target is Voltage-gated inwardly rectifying potassium channel KCNH2 (Homo sapiens) (UniProt Q12809). As to the kind of experiment: qHTS Assay for Small Molecule Inhibitors of the Human hERG Channel Activity (AID 588834).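 Note: top concentration of the series differs between compounds; % is set by controls: 0 for no effect and ±100 for the full control effect; lower thallium flux fluorescence means stronger hERG block; nearly all actives have a fitted effect of over 50% in size.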 The procedure, abridged: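 Thallium-flux (FluxOR) read-out on FDSS: fluorescence read 10 s before and 2 min after stimulation buffer. hERG-BacMam-transduced U2OS cells, compound exposure about 10 min. AC50 by standard Hill equation.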
Voltage-gated inwardly rectifying potassium channel KCNH2 (Homo sapiens), sequence (Q12809 whole entry, looked up): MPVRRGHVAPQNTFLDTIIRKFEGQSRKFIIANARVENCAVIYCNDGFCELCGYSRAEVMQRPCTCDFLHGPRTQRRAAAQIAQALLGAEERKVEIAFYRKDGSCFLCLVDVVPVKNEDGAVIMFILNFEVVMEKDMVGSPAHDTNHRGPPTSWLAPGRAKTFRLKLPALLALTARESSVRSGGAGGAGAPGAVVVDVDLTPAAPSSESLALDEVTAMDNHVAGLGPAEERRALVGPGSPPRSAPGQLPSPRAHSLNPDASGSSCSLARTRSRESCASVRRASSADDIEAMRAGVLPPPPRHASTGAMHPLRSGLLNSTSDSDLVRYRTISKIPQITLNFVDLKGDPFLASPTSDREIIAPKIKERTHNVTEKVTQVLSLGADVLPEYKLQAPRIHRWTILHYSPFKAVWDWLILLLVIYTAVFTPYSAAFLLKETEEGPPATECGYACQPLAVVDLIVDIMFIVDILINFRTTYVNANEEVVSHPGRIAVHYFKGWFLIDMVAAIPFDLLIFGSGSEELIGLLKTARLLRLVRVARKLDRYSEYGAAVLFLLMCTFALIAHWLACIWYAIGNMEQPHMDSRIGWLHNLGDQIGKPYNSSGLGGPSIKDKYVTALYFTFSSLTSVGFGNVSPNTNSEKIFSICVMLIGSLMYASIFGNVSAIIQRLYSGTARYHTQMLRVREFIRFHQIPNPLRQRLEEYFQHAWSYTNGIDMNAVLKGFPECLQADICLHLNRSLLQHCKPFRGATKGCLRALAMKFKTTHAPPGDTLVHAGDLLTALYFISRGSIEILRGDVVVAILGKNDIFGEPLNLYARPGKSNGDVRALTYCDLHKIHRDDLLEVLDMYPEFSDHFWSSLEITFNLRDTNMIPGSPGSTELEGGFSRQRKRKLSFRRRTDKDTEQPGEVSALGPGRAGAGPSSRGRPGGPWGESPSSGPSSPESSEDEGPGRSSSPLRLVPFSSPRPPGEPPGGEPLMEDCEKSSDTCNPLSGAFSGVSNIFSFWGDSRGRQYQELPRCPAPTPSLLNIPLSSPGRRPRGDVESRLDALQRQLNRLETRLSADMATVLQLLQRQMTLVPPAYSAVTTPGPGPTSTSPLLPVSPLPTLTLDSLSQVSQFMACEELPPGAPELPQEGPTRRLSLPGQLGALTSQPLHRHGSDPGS

A short description of experiment [16]: qHTS assay for small molecule disruptors of the mitochondrial membrane potential - 1 hr assay (AID 651754; calls by dose curve; note: % is set by controls: 0 for no effect and ±100 for the full control effect; nearly all actives have a fitted effect of over 35% in size). The method, boiled down: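 Loss of mitochondrial potential shifts the cationic dye from red mitochondrial aggregates to green cytoplasmic monomers. Cells (HepG2) are treated with compound for 1 hr before a 30 min dye incubation at 37C.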
Experiment [17] has as its target Nuclear receptor ROR-gamma (Homo sapiens) (UniProt P51449). The experiment in a line: qHTS assay for small molecule antagonists of the retinoid-related orphan receptor gamma (ROR-gamma) signaling pathway (AID 651802).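 Note: CHO cells with doxycycline-induced ROR-gamma expression; series mostly up to about 92 µM; % is set by controls: 0 for no effect and ±100 for the full control effect; nearly all actives have a fitted effect of over 60% in size.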 The procedure, abridged: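 Steps: cells dispensed; compound or DMSO transferred by pin tool; doxycycline added to induce the ROR response element-driven luciferase; plates held 16hr at 37C; ONE-Glo added and luminescence measured.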

The nature of experiment [18]: qHTS assay for small molecule agonists of the antioxidant response element (ARE) signaling pathway measured by Nrf2-dependant transcriptional activity (AID 720636; active = well fitted curve in the direction sought with a large enough effect in the repeat runs; an effect the other way counts as inactive or inconclusive;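 note: HepG2 cells with an ARE-driven luciferase reporter; % of control where 0% means no effect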). The method, boiled down:
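In HepG2 cells engineered with an Nrf2-responsive luciferase gene, ARE induction was quantified as luminescence after 16 hr compound treatment at 37 C.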

The nature of experiment [19]: qHTS assay for small molecule agonists of the antioxidant response element (ARE) signaling pathway measured by Nrf2-dependant transcriptional activity - cell viability counter screen (AID 720653; active = well fitted curve in the direction sought with a large enough effect in the repeat runs; an effect the other way counts as inactive or inconclusive; note: % is set by controls: 0 for no effect and ±100 for the full control effect). To be noted: ARE-bla HepG2 viability, CellTiter-Glo ATP luminescence, 16 h; stronger effect = lower value. The procedure, abridged:
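Cytotoxicity counter screen: intracellular ATP quantified by CellTiter-Glo luminescence in the same ARE-bla HepG2 plates, after 16 h compound exposure and a 2 h beta-lactamase substrate step.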

Retinoic acid receptor RXR-alpha (Homo sapiens), sequence (P19793 whole entry, looked up): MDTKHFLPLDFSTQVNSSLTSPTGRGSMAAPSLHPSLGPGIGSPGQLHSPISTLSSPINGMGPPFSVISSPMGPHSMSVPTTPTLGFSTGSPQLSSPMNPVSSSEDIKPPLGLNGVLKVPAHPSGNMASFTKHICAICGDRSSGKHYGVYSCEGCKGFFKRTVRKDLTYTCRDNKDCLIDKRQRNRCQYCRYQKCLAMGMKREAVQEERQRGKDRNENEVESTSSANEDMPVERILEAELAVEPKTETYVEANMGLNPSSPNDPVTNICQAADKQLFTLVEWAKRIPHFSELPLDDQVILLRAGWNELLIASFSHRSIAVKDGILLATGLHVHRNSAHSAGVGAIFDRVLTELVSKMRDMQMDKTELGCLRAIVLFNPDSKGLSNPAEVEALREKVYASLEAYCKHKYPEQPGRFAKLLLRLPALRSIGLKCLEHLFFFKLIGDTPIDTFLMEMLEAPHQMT
Nuclear receptor ROR-gamma (Homo sapiens), sequence (P51449 whole entry, looked up): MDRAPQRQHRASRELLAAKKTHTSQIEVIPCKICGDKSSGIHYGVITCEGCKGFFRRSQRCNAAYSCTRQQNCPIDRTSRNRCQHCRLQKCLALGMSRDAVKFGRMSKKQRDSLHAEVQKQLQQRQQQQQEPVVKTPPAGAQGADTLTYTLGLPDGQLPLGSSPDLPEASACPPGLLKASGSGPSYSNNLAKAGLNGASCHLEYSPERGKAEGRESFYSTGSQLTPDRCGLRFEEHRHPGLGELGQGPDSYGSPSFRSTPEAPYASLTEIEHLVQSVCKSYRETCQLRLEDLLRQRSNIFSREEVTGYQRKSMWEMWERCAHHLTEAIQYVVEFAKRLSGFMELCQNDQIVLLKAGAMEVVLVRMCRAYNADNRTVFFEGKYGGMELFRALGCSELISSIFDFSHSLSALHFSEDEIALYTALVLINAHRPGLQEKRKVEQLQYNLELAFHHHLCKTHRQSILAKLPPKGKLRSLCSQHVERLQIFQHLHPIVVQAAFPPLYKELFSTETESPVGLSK
Peroxisome proliferator-activated receptor alpha (Homo sapiens), sequence (Q07869 whole entry, looked up): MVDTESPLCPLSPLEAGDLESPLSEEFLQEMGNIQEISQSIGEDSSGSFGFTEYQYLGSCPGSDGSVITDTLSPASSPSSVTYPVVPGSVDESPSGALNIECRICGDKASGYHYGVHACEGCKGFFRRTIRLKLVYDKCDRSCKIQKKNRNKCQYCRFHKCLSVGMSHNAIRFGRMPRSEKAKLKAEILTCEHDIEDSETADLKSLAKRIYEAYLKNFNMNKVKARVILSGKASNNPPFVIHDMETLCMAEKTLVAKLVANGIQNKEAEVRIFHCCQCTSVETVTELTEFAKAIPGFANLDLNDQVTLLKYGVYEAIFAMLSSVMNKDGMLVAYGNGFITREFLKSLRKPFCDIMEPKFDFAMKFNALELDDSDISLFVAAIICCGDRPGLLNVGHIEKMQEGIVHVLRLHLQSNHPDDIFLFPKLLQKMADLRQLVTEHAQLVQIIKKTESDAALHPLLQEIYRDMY
Thyroid hormone receptor beta (Homo sapiens), sequence (P10828 whole entry, looked up): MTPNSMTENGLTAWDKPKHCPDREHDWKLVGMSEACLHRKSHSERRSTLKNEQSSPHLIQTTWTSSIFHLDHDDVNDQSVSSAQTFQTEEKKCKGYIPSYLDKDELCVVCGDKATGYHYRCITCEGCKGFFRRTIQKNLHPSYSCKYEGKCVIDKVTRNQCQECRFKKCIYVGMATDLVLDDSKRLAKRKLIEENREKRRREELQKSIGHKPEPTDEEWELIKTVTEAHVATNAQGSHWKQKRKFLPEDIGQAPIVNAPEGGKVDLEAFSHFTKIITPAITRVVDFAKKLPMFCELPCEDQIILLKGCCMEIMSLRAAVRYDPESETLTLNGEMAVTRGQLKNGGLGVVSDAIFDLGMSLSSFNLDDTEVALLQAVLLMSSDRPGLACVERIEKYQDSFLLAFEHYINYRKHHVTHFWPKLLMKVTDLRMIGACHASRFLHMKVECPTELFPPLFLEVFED

In the case of `CC1=C(/C=C/C(C)=C/C=C/C(C)=C\C=O)C(C)(C)CCC1`, the call in experiment [1] was inactive. The activity change % (negative = inhibition) in experiment [2] was -14.6% (inactive). Further, the Potency in experiment [3] was 37.6 µM (active); in experiment [8], 0.422 µM (active); in experiment [11], 26.6 µM (active). The activation was 8.65% (inactive) in [4], -1.57% (inactive) in experiment [5] and 6.53% (inactive) in [9]. Moreover, the Potency result in experiment [6] and in experiment [7] was “inactive” in each case. For the same compound, the max response in experiment [10] was 1.33% (inactive).

As to `Cc1cc(C)cc(O)c1`, the max response in experiment [12] was 0.806%; in [13] it was -5.75%; in experiment [14], 24.6% (inactive); in [10] it was -2.86% (inactive); in experiment [19], -0.981% (inactive). The result in experiment [1] and in experiment [18] was inactive. Also, the Potency entry in experiment [15], in experiment [3], in experiment [16], in experiment [6], in experiment [7] and in [17] was “inactive” each time. Moreover, the Potency result in experiment [11] was “inactive”. Also, the activation was -2.15% (inactive) in experiment [4] and -0.55% (inactive) in experiment [9].

As to `CNc1ccc([N+](=O)[O-])cc1`, the max response was 3.4% in [12]; 8.47% in experiment [13]; 0.864% (inactive) in experiment [14]; -2.03% (inactive) in experiment [10]; 5.65% (inactive) in experiment [19]. Also, the call in experiment [1] and in experiment [18] was inactive. In experiment [2], the activity change % (negative = inhibition) was 2.18% (inactive). The Potency result in experiment [15], in [6], in experiment [7] and in [17] was “inactive” in each case. Further, the activation in experiment [5] is -1.5% (inactive); in experiment [9] it was 1.91% (inactive).

Regarding `C=Cc1ccccc1C=C`, the max response in [12] is -7.36%; in experiment [13], -3.83%; in experiment [10], -1.6% (inactive); in [19], 4.89% (inactive). The result in experiment [1] and in [18] was inactive. Also, in [2], the activity change % (negative = inhibition) was -4.38% (inactive). For the same compound, the Potency result in experiment [15], in experiment [6], in experiment [7], in experiment [8], in experiment [17] and in experiment [11] was “inactive” throughout. For the same compound, the figures for the activation in experiment [4] and in experiment [9] were -1.45% (inactive) and -0.496% (inactive), respectively.

For `O=[N+]([O-])c1cccc(C(F)(F)F)c1`, the max response is -15.5% in experiment [12]; -3.15% in experiment [13]; -2.39% (inactive) in experiment [14]; 2.74% (inactive) in [10]; 14.6% (inactive) in [19]. Moreover, the result in experiment [1] and in [18] was inactive. Also, the Potency entry in experiment [15], in experiment [16], in experiment [7], in experiment [8], in experiment [17] and in experiment [11] was “inactive” throughout. Further, the activation in experiment [9] is 0.319% (inactive).
